Assay results from PubChem BioAssay (NCI).
Compounds without any hit were thinned out: in the full panel of roughly 83,000, 20% have a hit.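 Cells were grown in 96-well plates and exposed to the test compound at a single concentration for 48 hours; results are reported as percent growth, with values below 10 considered active.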 Active and inactive are the calls of the source.

What was measured:
Assay in all cases: NCI-60 one-dose screen, 48 h (100 = growth as untreated, 0 = no growth, -100 = all killed)
HCT-15 colon = settings: 10 µM unless noted
HT29 colon = settings: 10 µM unless noted
SNB-75 CNS = settings: 10 µM unless noted
SNB-19 CNS = settings: 10 µM unless noted
U251 CNS = settings: 10 µM unless noted
PC-3 prostate = settings: 10 µM unless noted
SK-MEL-5 melanoma = settings: 10 µM unless noted
UACC-62 melanoma = settings: 10 µM unless noted
LOX IMVI melanoma = settings: 10 µM unless noted
SK-MEL-28 melanoma = settings: 10 µM unless noted
SK-MEL-2 melanoma = settings: 10 µM unless noted
SN12C renal = settings: 10 µM unless noted
UO-31 renal = settings: 10 µM unless noted
TK-10 renal = settings: 10 µM unless noted
CAKI-1 renal = settings: 10 µM unless noted
HL-60(TB) leukemia = settings: 10 µM unless noted
CCRF-CEM leukemia = settings: 10 µM unless noted
ACHN renal = settings: 10 µM unless noted
A498 renal = settings: 10 µM
EKVX NSCLC = settings: 10 µM unless noted

Measured: growth

COc1ccc(S(=O)(=O)Nc2c(/C=C\c3cc(OC)c(OC)c(OC)c3)ccc(OC)c2O)cc1OC
active: SK-MEL-5 melanoma -34.9% | SK-MEL-2 melanoma 9.91% | HL-60(TB) leukemia 4.28%
inactive: HCT-15 colon 15.6% | HT29 colon 10% | SNB-75 CNS 43.8% | SNB-19 CNS 39% | U251 CNS 12.9% | PC-3 prostate 28.2% | UACC-62 melanoma 45.2% | LOX IMVI melanoma 21.6% | SK-MEL-28 melanoma 58.6% | SN12C renal 31% | UO-31 renal 49.3% | TK-10 renal 70.9% | CAKI-1 renal 22.8% | CCRF-CEM leukemia 12%

OCCCCCNC1CCCCC1
inactive: HCT-15 colon 96.1% | HT29 colon 90.7% | SNB-75 CNS 101% | SNB-19 CNS 112% | U251 CNS 101% | PC-3 prostate 101% | SK-MEL-5 melanoma 96.7% | UACC-62 melanoma 102% | LOX IMVI melanoma 101% | SK-MEL-28 melanoma 95% | SK-MEL-2 melanoma 80.7% | SN12C renal 105% | UO-31 renal 87.5% | TK-10 renal 86.5% | ACHN renal 94.1% | CAKI-1 renal 101% | A498 renal 105% | HL-60(TB) leukemia 91.7%

CCC1CN1CCCCN1CC1CC (configuration not stated)
inactive: HCT-15 colon 88.5% | HT29 colon 98.2% | SNB-75 CNS 81.7% | SNB-19 CNS 99.3% | U251 CNS 99% | PC-3 prostate 98.5% | SK-MEL-5 melanoma 99.5% | UACC-62 melanoma 97.2% | LOX IMVI melanoma 97.7% | SK-MEL-28 melanoma 90% | SK-MEL-2 melanoma 118% | SN12C renal 95.2% | UO-31 renal 92.6% | TK-10 renal 104% | ACHN renal 100% | CAKI-1 renal 99.6% | A498 renal 115% | HL-60(TB) leukemia 123%

CN1CC(=O)N(O)C1(C)c1cccnc1 (configuration not stated)
inactive: HCT-15 colon 96.9% | HT29 colon 97.8% | SNB-75 CNS 88.5% | SNB-19 CNS 105% | U251 CNS 102% | PC-3 prostate 95.8% | SK-MEL-5 melanoma 101% | UACC-62 melanoma 104% | LOX IMVI melanoma 97.3% | SK-MEL-28 melanoma 103% | SK-MEL-2 melanoma 94.6% | SN12C renal 101% | UO-31 renal 87.5% | TK-10 renal 97.7% | ACHN renal 102% | CAKI-1 renal 95.2% | A498 renal 97.2% | CCRF-CEM leukemia 106%

N/C(=N\N=C\c1ccc(-c2ccccc2)cc1)N[N+](=O)[O-]
active: SNB-75 CNS -1.49% | A498 renal 5.42%
inactive: HCT-15 colon 31.6% | HT29 colon 14% | SNB-19 CNS 55.3% | U251 CNS 31.1% | PC-3 prostate 29.8% | SK-MEL-5 melanoma 19.8% | UACC-62 melanoma 49.4% | LOX IMVI melanoma 41.9% | SK-MEL-28 melanoma 54% | SK-MEL-2 melanoma 47.1% | SN12C renal 53.3% | UO-31 renal 45.2% | TK-10 renal 44.6% | ACHN renal 52.5% | CAKI-1 renal 27.5% | CCRF-CEM leukemia 11.9%

O=C(c1ccccc1O)c1[nH]c(Cl)c(Cl)c1-n1c(C(=O)c2ccccc2O)cc(Cl)c1Cl
inactive: LOX IMVI melanoma 10.5% | SK-MEL-28 melanoma 14.2%
active: HCT-15 colon 9.94% | HT29 colon 4.28% | SNB-75 CNS -1.42% | SNB-19 CNS 9.34% | U251 CNS -11.8% | PC-3 prostate -13.4% | SK-MEL-5 melanoma -77.9% | UACC-62 melanoma -22% | SK-MEL-2 melanoma -36.9% | SN12C renal -14.2% | UO-31 renal -3.72% | TK-10 renal 6.68% | ACHN renal -9.76% | CAKI-1 renal -11.1% | A498 renal -33.3% | CCRF-CEM leukemia 3.92%

COc1ccc(/C=C\c2cc(OC)c(OC)c(OC)c2)c(NS(=O)(=O)c2ccc(Cl)cc2)c1O
active: SK-MEL-5 melanoma -1.82% | SK-MEL-2 melanoma 0.0535% | HL-60(TB) leukemia -38.8% | CCRF-CEM leukemia 7.81%
inactive: HCT-15 colon 13.4% | HT29 colon 17.1% | SNB-75 CNS 18.9% | SNB-19 CNS 53.4% | U251 CNS 12.3% | PC-3 prostate 26.1% | UACC-62 melanoma 40.9% | LOX IMVI melanoma 10.7% | SK-MEL-28 melanoma 60.3% | SN12C renal 22.1% | UO-31 renal 33.7% | TK-10 renal 25.1% | ACHN renal 25.9% | CAKI-1 renal 28.1%

ClCCN(CCCl)c1ccc(OCc2ccccc2)cc1
inactive: HCT-15 colon 73.1% | HT29 colon 76.7% | SNB-75 CNS 53.8% | SNB-19 CNS 57.1% | U251 CNS 40.5% | PC-3 prostate 63.1% | SK-MEL-5 melanoma 82.7% | UACC-62 melanoma 44.2% | LOX IMVI melanoma 38.9% | SK-MEL-28 melanoma 84.1% | SK-MEL-2 melanoma 114% | SN12C renal 30.8% | UO-31 renal 38.6% | TK-10 renal 96.3% | ACHN renal 17.7% | CAKI-1 renal 11.4% | A498 renal 68.9% | HL-60(TB) leukemia 10.6% | CCRF-CEM leukemia 14.4%

C=CC12CCN(CC1)C(C(O)c1ccnc3ccc(OC)cc13)C2 (configuration not stated)
inactive: HCT-15 colon 66.1% | HT29 colon 11.9% | SNB-75 CNS 52.7% | SNB-19 CNS 98.5% | U251 CNS 80.6% | PC-3 prostate 66% | SK-MEL-5 melanoma 53.1% | UACC-62 melanoma 92.8% | LOX IMVI melanoma 89% | SK-MEL-28 melanoma 85.1% | SK-MEL-2 melanoma 97.3% | SN12C renal 83.5% | UO-31 renal 48.3% | TK-10 renal 88.4% | ACHN renal 80.4% | CAKI-1 renal 69.8% | A498 renal 56.9% | HL-60(TB) leukemia 60.7% | CCRF-CEM leukemia 75.8%

O=C1C2CCC1C(N1CCCC1)CC2 (configuration not stated)
inactive: HCT-15 colon 98.6% | HT29 colon 102% | SNB-75 CNS 79.8% | SNB-19 CNS 102% | U251 CNS 100% | PC-3 prostate 93.1% | SK-MEL-5 melanoma 99.9% | UACC-62 melanoma 96.6% | LOX IMVI melanoma 97.8% | SK-MEL-28 melanoma 102% | SK-MEL-2 melanoma 103% | SN12C renal 100% | UO-31 renal 87.5% | TK-10 renal 97.8% | ACHN renal 102% | CAKI-1 renal 97.7% | A498 renal 92.2% | HL-60(TB) leukemia 97.2% | CCRF-CEM leukemia 94.3%

CC(C)=CCC/C(C)=C/C=N\N=C(/N)N[N+](=O)[O-]
inactive: HCT-15 colon 97.6% | HT29 colon 97.6% | SNB-75 CNS 89.8% | SNB-19 CNS 99.2% | U251 CNS 93.5% | PC-3 prostate 97.6% | SK-MEL-5 melanoma 98.8% | UACC-62 melanoma 95.6% | LOX IMVI melanoma 94.8% | SK-MEL-28 melanoma 114% | SK-MEL-2 melanoma 92.9% | SN12C renal 100% | UO-31 renal 69.7% | TK-10 renal 87.4% | ACHN renal 109% | CAKI-1 renal 84.9% | A498 renal 83.9% | HL-60(TB) leukemia 113% | CCRF-CEM leukemia 93.3%

CC(C)CCC1(CCCl)C(=O)NC(=O)NC1=O
inactive: HCT-15 colon 98.9% | HT29 colon 109% | SNB-75 CNS 85.3% | SNB-19 CNS 97.7% | U251 CNS 94.4% | PC-3 prostate 98.8% | SK-MEL-5 melanoma 97.4% | UACC-62 melanoma 97.6% | LOX IMVI melanoma 97% | SK-MEL-28 melanoma 98.4% | SK-MEL-2 melanoma 104% | SN12C renal 95.6% | UO-31 renal 91% | TK-10 renal 100% | ACHN renal 102% | CAKI-1 renal 94.6% | A498 renal 89.4% | HL-60(TB) leukemia 108% | CCRF-CEM leukemia 95.3%

C[C@]12CC[C@H]3[C@@H](CC4SC(N)=NC45C/C(=N/NC(N)=O)CC[C@]35C)[C@@H]1CCC2=O (some centres not stated)
active: HCT-15 colon -47.8% | SNB-19 CNS -9.98% | U251 CNS -69.9% | LOX IMVI melanoma -67.6% | EKVX NSCLC -4.54% | CCRF-CEM leukemia -5.86%
inactive: HT29 colon 13.2% | SNB-75 CNS 99% | PC-3 prostate 57.3% | SK-MEL-5 melanoma 20.6% | UACC-62 melanoma 38.9% | SK-MEL-28 melanoma 13% | SN12C renal 18.1% | UO-31 renal 85.8% | TK-10 renal 49.2% | ACHN renal 32.4% | CAKI-1 renal 63% | A498 renal 91.6% | HL-60(TB) leukemia 42.8%

NC(CCl)CCl
inactive: HCT-15 colon 87.3% | HT29 colon 97.8% | SNB-75 CNS 90.3% | SNB-19 CNS 105% | U251 CNS 99.8% | PC-3 prostate 104% | SK-MEL-5 melanoma 99.4% | UACC-62 melanoma 99.9% | LOX IMVI melanoma 106% | SK-MEL-28 melanoma 98.3% | SK-MEL-2 melanoma 124% | SN12C renal 101% | UO-31 renal 93.3% | TK-10 renal 111% | ACHN renal 104% | CAKI-1 renal 99.3% | A498 renal 111% | HL-60(TB) leukemia 123%

ClCCN(CCCl)Cc1ccc(Nc2ccnc3cc(Cl)ccc23)cc1
active: SK-MEL-2 melanoma -19.5% | ACHN renal 5.15% | CAKI-1 renal -32.8% | HL-60(TB) leukemia -38.6%
inactive: HCT-15 colon 48.2% | HT29 colon 10.2% | SNB-75 CNS 45.1% | SNB-19 CNS 60.8% | U251 CNS 22.4% | PC-3 prostate 47.3% | SK-MEL-5 melanoma 54.2% | UACC-62 melanoma 26.8% | LOX IMVI melanoma 20.1% | SK-MEL-28 melanoma 67.1% | SN12C renal 18.8% | UO-31 renal 34.6% | TK-10 renal 59.5% | A498 renal 77.1%

N#Cc1c(Br)n(C2OC(CO)C(O)C2O)c2ncnc(N)c12 (configuration not stated)
active: A498 renal -16.3% | HL-60(TB) leukemia -33.7% | CCRF-CEM leukemia 8.19%
inactive: HCT-15 colon 43.9% | HT29 colon 43.8% | SNB-75 CNS 76.2% | SNB-19 CNS 101% | U251 CNS 69.4% | PC-3 prostate 16.5% | SK-MEL-5 melanoma 95.9% | UACC-62 melanoma 77.9% | LOX IMVI melanoma 57.2% | SK-MEL-28 melanoma 43.7% | EKVX NSCLC 95.7% | SN12C renal 60.3% | UO-31 renal 42.3% | TK-10 renal 115% | ACHN renal 78.4%

O=C(Nc1ccncc1F)c1cn(CC2CC2)c2ccccc12
inactive: HCT-15 colon 97.3% | HT29 colon 102% | SNB-75 CNS 103% | SNB-19 CNS 97.2% | U251 CNS 98.4% | PC-3 prostate 97.6% | SK-MEL-5 melanoma 97.3% | UACC-62 melanoma 95.3% | LOX IMVI melanoma 97% | SK-MEL-2 melanoma 98.8% | EKVX NSCLC 89.2% | SN12C renal 102% | UO-31 renal 93.9% | TK-10 renal 103% | ACHN renal 108% | CAKI-1 renal 98.2% | A498 renal 91% | HL-60(TB) leukemia 100% | CCRF-CEM leukemia 102%
